# High-throughput results as filed in PubChem.
# ATXN2 expr inh: reduces ATXN2 reporter expression in HEK-293 cells. HEK-293 ATXN2-luciferase reporter, luminescence, 24 h. Potency, µM (series often up to 57 µM), inactives show at the highest dose activity change, negative = inhibition, usual class: inhibitors. actives 0.72% (n = 360,000). AID 1745845; note: potency is the fitted concentration of half-maximal effect; % is set by controls: 0 for no effect and ±100 for the full control effect; nearly all actives have a fitted effect of over 55% in size
#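 qHTS (up to 57 uM final) was run with 24 h compound exposure of reporter cells at 37 °C. Each well was multiplexed: SteadyGlo luminescence measured ATXN2-luciferase expression after a fluorogenic Gly-Phe-AFC viability readout (25 uM final).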
# Six1-Eya2 blk: Six1/Eya2 interaction inhibition; Q15475+O00167; AlphaScreen GST-Six1/His-Eya2 binding, biochemical; active compounds read low; activity change, % (no concentration beside the values); actives 0.56% (n = 360,000); AID 651725; in the data active = activity change below about -65%; inconclusive = mostly about -30% to -63%; note: % is set by controls: 0 for no effect and ±100 for the full control effect
#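 GST-Six1 + His-Eya2 (5X stock: 250/500 nM); Tris pH 8.0, 300 mM NaCl, 0.05% BSA, 0.02% Tween 20; GSH donor/Ni acceptor beads; 1 h 37 °C dark; AlphaScreen readout.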
# CtBP-E1A inh: CtBP/E1A binding inhibition; AlphaScreen GST-E1A/His-CtBP binding, 1536-well; active compounds read low; activity change, % (test concentration not listed); actives 0.49% (n = 340,000); in the data active = activity change below about -65%; inconclusive = mostly about -30% to -63%; note: % is set by controls: 0 for no effect and ±100 for the full control effect
#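 GST-E1A and His-tagged CtBP (125 nM each as 5X stock) were preincubated with pin-transferred compound for 2 h at 37 °C in the dark, then glutathione donor and nickel acceptor beads were added for 1 h before AlphaScreen reading.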
# ATXN viability: cell viability loss in ATXN counter-screen. actives 0.49% (n = 400,000). Potency, µM (top dose mostly 56.7 µM), usual class: cytotoxic. S2 cells (HEK-293 line with an ATXN2-luciferase reporter) viability, CellTiter-Fluor protease fluorescence, 24 h; note: potency is the fitted concentration of half-maximal effect; nearly all actives have a fitted effect of over 40% in size
# TGFb inhibitor: TGF-b pathway inhibition; HepG2 CAGA-GFP TGF-b/SMAD3 reporter, GFP fluorescence, 18 h; TGF-beta stimulated, 500 pg/mL final; Potency, µM (series often up to 46.1 µM), for inactives: top-dose activity, negative = inhibition, most hits filed as inhibitors; actives 1.2% (n = 410,000); AID 588855; note: potency is the fitted concentration of half-maximal effect; % is set by controls: 0 for no effect and ±100 for the full control effect; nearly all actives have a fitted effect of over 65% in size
#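 HEPG2 CAGA-GFP reporter cells (1000/well, DMEM with 1% FBS) received compounds, then recombinant TGF-beta at 500 pg/mL final for 18 hours at 37 degrees C. Per-cell GFP summed per well was normalised to unstimulated and stimulated DMSO controls before curve fitting.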
# HepG2 viability: HepG2 cytotoxicity, counter-screen for TGF-b inhibitors | HepG2 CAGA-GFP viability, ATP luminescence, 18 h | Potency, µM (top dose mostly 46.1 µM), without a hit: at the highest dose activity change, negative = cytotoxicity, actives largely listed as cytotoxic | actives 0.76% (n = 410,000) | AID 588856; note: potency is the fitted concentration of half-maximal effect
#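 HepG2 CAGA-GFP cells (1000/well, DMEM with 1% FBS) received compound, then TGF-beta at 500 pg/mL final, and were incubated 18 hours at 37 degrees C. Viability was read by CellTiter-Glo luminescence. Media-only wells were set as complete cell-killing and DMSO as no toxicity.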
# Starred values were filed as active, the others as inactive; i = inactive; ? = inconclusive; / = no result given. Hits are enriched below; roughly 2.8% of the tested compounds scored in any of these assays. Unless noted, calls come from the whole dose curve; as a rule, active = well fitted curve in the direction sought with a large enough effect; inconclusive = small, poorly fitted or top-dose-only effect, or another doubt; inactive = no such curve, though single readings can be large; an effect the other way counts as inactive or inconclusive.
SMILES,ATXN2 expr inh,Six1-Eya2 blk,CtBP-E1A inh,ATXN viability,TGFb inhibitor,HepG2 viability
O=c1c2ccccc2nc2c3ccccc3c(NCCO)nn12,-9%,-69*,-71*,i,6%,2%
COc1ccc(OC)c(NC(=O)CSc2c3c(nc4ccccc24)CCCC3)c1,?,/,/,/,?,13µM*
CCOC(=O)CC(NS(=O)(=O)c1ccc2[nH]c3c(c2c1)CCCC3)c1ccccc1Cl (configuration not stated),/,/,/,/,20µM*,-48%
CCOc1ccc(Br)cc1C1C(C(=O)OC)=C(C)NC2=C1C(=O)c1ccccc12 (configuration not stated),-1%,/,/,i,-28%,-28%
Cc1n[nH]c(=O)n1-c1ccc(OC(F)(F)F)cc1,4%,70,3,i,-2%,-1%
CC1(C)CC[C@]2(C(=O)n3ccnc3)CC[C@]3(C)[C@H](C(=O)C=C4[C@@]5(C)C=C(C#N)C(=O)C(C)(C)[C@@H]5CC[C@]43C)[C@@H]2C1,3.4µM*,-22,-21,3.8µM*,?,-97%
CCC1(C2CCN(Cc3cccc(Cl)c3)CC2)NC(=O)N(CC2COc3ccccc3O2)C1=O (configuration not stated),/,/,/,i,/,/
CCOc1ccc(C(=O)/C=C/Nc2ccc(S(=O)(=O)N=C(N)N)cc2)cc1,-17%,-6,-1,?,20µM*,-5%
CC(=O)c1ccc(NC2=NS(=O)(=O)c3ccccc32)cc1,7%,/,/,i,-5%,-10%
O=C(CSc1nc(-c2ccccc2)[nH]c1-c1ccccc1)Nc1ccc2c(c1)OCCO2,?,/,/,/,?,10µM*
COC(=O)c1cc2c(-c3ccccc3)c(C)c3ccccn3c-2c1C(=O)OC,-3%,-69*,?,?,10%,4%
O=C(NCC1CCC2(CCN(Cc3cnn(-c4ccc(F)cc4)c3)CC2)O1)c1ccccc1 (configuration not stated),/,/,/,i,/,/
C[C@H]1CCC/C=C/[C@@H]2C[C@H](O)C[C@H]2[C@H](O)[C@H](S(=O)c2ccc(O)cc2)CC(=O)O1 (some centres not stated),?,-6,3,?,0.13µM*,-46%
COc1ccc(CN2CCC(C(=O)NC(C)c3cccc4ccccc34)CC2)cc1 (configuration not stated),0%,3,-3,i,9%,-14%
COc1cc(/C=C/C(=O)c2ccc3c(c2)OCO3)cc(OC)c1OC,?,2,2,?,18µM*,22µM*
Cc1cc(C(C)(C)C)oc1C(=O)N(CC(=O)NC1CCCC1)c1c(C)cccc1C,?,-6,-3,?,?,16µM*
O=C(NCc1ccco1)c1cc([N+](=O)[O-])ccc1N1CCCCC1,-8%,-6,0,?,5%,0%
NS(=O)(=O)c1cccc(NC(=O)c2cccc(N3C(=O)c4ccccc4C3=O)c2)c1,2%,-3,3,i,-13%,10%
COc1ccccc1C1CN(Cc2cn(C)nc2C)Cc2ccccc2O1 (configuration not stated),/,/,/,i,/,/
C=C1C(=O)O[C@H]2C[C@H]1[C@@H](OC(C)=O)C/C(C)=C/CC/C(C)=C\CC[C@]2(C)O,5.6µM*,0,7,7.9µM*,3.2µM*,-102%
COc1ccccc1[C@H]1C(c2cccc(Cl)c2)=NN(c2ccccc2)[C@@H]1CO,?,155,93,/,13µM*,13µM*
Cc1ccc(S(=O)(=O)c2cnc(SCC(=O)Nc3ccccc3C(F)(F)F)[nH]c2=O)cc1C,-5%,/,/,i,20%,8%
COc1ccc(CC(N)c2csc(NC(=O)Nc3ccc(OC)cc3)n2)cc1 (configuration not stated),?,-25,-29,?,?,-82%
O=[N+]([O-])c1ccc(O)c(/C=N\N=C2c3ccccc3-c3ccccc32)c1,22µM*,-9,-23,?,2.8µM*,-38%
O=C(Cc1cscn1)N1CCOc2ccc(CN3CCN(c4ccccn4)CC3)cc2C1,/,/,/,i,/,/
